Measured values published in the supplement of paper PMC12808144.
A number with no mark means an inactive call.

Key:
Mel-DCC-11 = assay: cell viability relative to DMSO control (fraction of DMSO control); higher = less cytotoxic, active = 0.5 or less; details: 1 µM; 120 h
Method in brief: (§1)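 Three cell types were screened against 315 approved anti-cancer drugs from TargetMol, acoustically pre-spotted in 384-well plates at 1 µM in duplicate over 120 h: NHEM-hTERT immortalized melanocytes (2500/well), patient-derived Mel-DCC-11 and its resistant subline Mel-DCC-11-R (both 1500/well), all in 40 µl per well. The subline was tested alone and with 8 µM of its selecting drug. Viability, measured by luminescence, was normalised to vehicle controls and averaged across duplicates, with ATPlite 1step as the readout.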

NHEM-hTERT = assay: as above; details: 1 µM; 120 h
Method in brief: as §1

Mel-DCC-11-R = assay: cell viability relative to DMSO control (fraction of DMSO control); higher = less cytotoxic, active = 0.8 or less; details: 1 µM, 120 h
Method in brief: as §1

Structure (SMILES)	cell viability (Mel-DCC-11)	cell viability (NHEM-hTERT)	cell viability (Mel-DCC-11-R; vemurafenib co-treatment 0 µM)	cell viability (Mel-DCC-11-R; vemurafenib co-treatment 8 µM)
C[C@@H]1C[C@H]2[C@@H]3CCC4=CC(=O)C=C[C@]4(C)[C@@]3(F)[C@@H](O)C[C@]2(C)[C@@]1(O)C(=O)COP(=O)([O-])[O-].[Na+].[Na+] [Dexamethasone Sodium Phosphate]	1.45	1.2	1.16	0.927
N#CC[C@@H](C1CCCC1)n1cc(-c2ncnc3[nH]ccc23)cn1 [S-Ruxolitinib]	1.16	0.987	1.01	1.28
CC(=O)c1c(C)c2cnc(Nc3ccc(N4CCNCC4)cn3)nc2n(C2CCCC2)c1=O.O=S(=O)(O)CCO [Palbociclib Isethionate]	0.742	1.03	1.6	1.19
Cl.N=c1ccn2c(n1)O[C@H]1[C@H](O)[C@@H](CO)O[C@H]12 [Cyclocytidine hydrochloride]	0.737	0.845	0.873	0.599 (active)
CC[C@@]1(O)C(=O)OCc2c1cc1n(c2=O)Cc2cc3c(CN(C)C)c(O)ccc3nc2-1.Cl [Topotecan hydrochloride]	0.346 (active)	0.768	0.645 (active)	0.339 (active)
CC1(C)[C@@H](O[C@H]2O[C@H](C(=O)O)[C@@H](O)[C@H](O)[C@H]2OC2O[C@H](C(=O)O)[C@@H](O)[C@H](O)[C@H]2O)CC[C@]2(C)[C@H]3C(=O)C=C4[C@@H]5C[C@@](C)(C(=O)O)CC[C@]5(C)CC[C@@]4(C)[C@]3(C)CC[C@@H]12 (some centres undefined) [Glycyrrhizin]	1.13	1.01	1.06	1.19
NC(=O)c1ncn([C@@H]2O[C@H](CO)[C@@H](O)[C@H]2O)c1N [AICAR (Acadesine)]	1.34	1.06	1.12	1.21
CC(C)C[C@H](NC(=O)[C@H](Cc1ccccc1)NC(=O)c1cnccn1)B(O)O [Bortezomib]	0.0258 (active)	0.0282 (active)	0.0464 (active)	0.048 (active)
Cc1ccc(Nc2nccc(N(C)c3ccc4c(C)n(C)nc4c3)n2)cc1S(N)(=O)=O [Pazopanib]	1.68	0.893	1.07	1.13
O=c1cc[nH]c(=O)[nH]1 [Uracil]	0.996	1.1	0.875	1.01
CC(=O)O[C@H]1C(=O)[C@]2(C)[C@@H](O)C[C@H]3OC[C@@]3(OC(C)=O)[C@@H]2[C@@H](OC(=O)c2ccccc2)[C@]2(O)C[C@H](OC(=O)[C@H](O)[C@@H](NC(=O)c3ccccc3)c3ccccc3)C(C)=C1C2(C)C [Paclitaxel]	0.453 (active)	0.569	1.06	0.526 (active)
CN(C)C(=O)c1cc2cnc(Nc3ccc(N4CCNCC4)cn3)nc2n1C1CCCC1 [Ribociclib]	0.584	0.989	1.25	1.21
CN(Cc1cnc2nc(N)nc(N)c2n1)c1ccc(C(=O)N[C@@H](CCC(=O)O)C(=O)O)cc1 [Methotrexate]	1.04	0.976	0.993	1.14
O=c1[nH]c(=O)n([C@H]2C[C@H](O)[C@@H](CO)O2)cc1F [Floxuridine]	1.34	1.11	1.24	1.07
Cc1cc(Nc2ncc(Cl)c(Nc3ccccc3S(=O)(=O)C(C)C)n2)c(OC(C)C)cc1C1CCNCC1	0.955	0.88	1.17	0.873
Cc1[nH]c2ccccc2c1CCNCc1ccc(/C=C/C(=O)NO)cc1 [Panobinostat]	0.126 (active)	0.339 (active)	0.0716 (active)	0.0801 (active)
Cc1ccc(=O)n(-c2ccccc2)c1 [Pirfenidone]	1.14	1.02	1.03	1.1
O=NN(CCCl)C(=O)NCCCl [Carmustine]	1.16	0.992	0.987	1.02
COc1cc([C@@H]2c3cc4c(cc3[C@@H](O[C@@H]3O[C@@H]5CO[C@@H](c6cccs6)O[C@H]5[C@H](O)[C@H]3O)[C@H]3COC(=O)[C@H]23)OCO4)cc(OC)c1O [Teniposide]	1.16	0.746	1.39	0.638 (active)
Nc1nc(F)nc2c1ncn2[C@@H]1O[C@H](COP(=O)(O)O)[C@@H](O)[C@@H]1O [Fludarabine Phosphate]	1.49	1.2	1.07	1.16

Structure (SMILES)	cell viability (Mel-DCC-11)	cell viability (NHEM-hTERT)	cell viability (Mel-DCC-11-R; vemurafenib co-treatment 0 µM)	cell viability (Mel-DCC-11-R; vemurafenib co-treatment 8 µM)
CC(C)(C)c1nc(-c2cccc(NS(=O)(=O)c3c(F)cccc3F)c2F)c(-c2ccnc(N)n2)s1 [Dabrafenib]	0.332 (active)	0.976	1.03	0.894
COC(=O)C1=C(C)NC(C)=C(C(=O)OC)C1c1ccccc1[N+](=O)[O-] [Nifedipine]	1.07	1.03	1.1	1.18
Nc1ncnc2c1ncn2[C@@H]1O[C@H](CO)[C@@H](O)[C@@H]1O [Vidarabine]	1.1	1.02	1.11	1.1
COc1cc([C@H]2Oc3cc([C@H]4Oc5cc(O)cc(O)c5C(=O)[C@@H]4O)ccc3O[C@@H]2CO)ccc1O [Silibinin]	0.939	0.948	0.799 (active)	0.914
CN1[C@@H]2CCC[C@H]1C[C@@H](NC(=O)c1nn(C)c3ccccc13)C2.Cl [Granisetron hydrochloride]	1.15	1.07	0.924	1.07
S=c1nc[nH]c2nc[nH]c12 [Mercaptopurine]	–	1.07	–	–
C=CC(=O)Nc1cc(Nc2nccc(-c3cn(C)c4ccccc34)n2)c(OC)cc1N(C)CCN(C)C [Osimertinib]	0.923	1.16	1.06	0.884
CCN(CC)CCNC(=O)c1c(C)[nH]c(/C=C2\C(=O)Nc3ccc(F)cc32)c1C [Sunitinib]	0.532	0.591	1.16	0.564 (active)
C/C(=C\c1csc(C)n1)[C@@H]1C[C@@H]2O[C@]2(C)CCC[C@H](C)[C@H](O)[C@@H](C)C(=O)C(C)(C)[C@@H](O)CC(=O)N1 [Ixabepilone]	0.316 (active)	0.595	0.67 (active)	0.377 (active)
O=c1[nH]c(=O)n([C@H]2C[C@H](O)[C@@H](CO)O2)cc1/C=C/Br [Brivudine]	0.776	1.08	0.809	1.12
CN(C)c1nc(N(C)C)nc(N(C)C)n1 [Altretamine]	0.88	0.945	0.973	0.92
CC[C@@H](CO)NCCN[C@@H](CC)CO.Cl.Cl [Ethambutol dihydrochloride]	–	1.2	–	–
Nc1cccc2c1C(=O)N(C1CCC(=O)NC1=O)C2=O (centres undefined) [Pomalidomide]	1.03	1.15	1	1.25
CC(=O)c1c(C)c2cnc(Nc3ccc(N4CCNCC4)cn3)nc2n(C2CCCC2)c1=O [Palbociclib]	0.763	0.993	1.76	1.15
COC(=O)c1ccc2c(c1)NC(=O)/C2=C(\Nc1ccc(N(C)C(=O)CN2CCN(C)CC2)cc1)c1ccccc1 [Nintedanib]	0.982	0.909	1.01	0.803
COC(=O)Nc1nc2ccc(C(=O)c3cccs3)cc2[nH]1 [Nocodazole]	0.998	0.63	0.823	0.518 (active)
CC[C@]1(O)C[C@H]2CN(CCc3c([nH]c4ccccc34)[C@@](C(=O)OC)(c3cc4c(cc3OC)N(C=O)[C@H]3[C@@](O)(C(=O)OC)[C@H](OC(C)=O)[C@]5(CC)C=CCN6CC[C@]43[C@@H]65)C2)C1.O=S(=O)(O)O [Vincristine sulfate]	0.517	0.642	0.455 (active)	0.242 (active)
C=C(c1ccc(C(=O)O)cc1)c1cc2c(cc1C)C(C)(C)CCC2(C)C [Bexarotene]	1.77	1.2	1.07	1.59
CCCc1cc(C)[nH]c(=O)c1CNC(=O)c1cc(-c2ccnc(N3CCN(C)CC3)c2)cc2c1cnn2C(C)C	1.45	1.01	0.999	0.88
CC(C)C[C@H](NC(=O)CNC(=O)c1cc(Cl)ccc1Cl)B(O)O [Ixazomib]	0.0361 (active)	0.0856 (active)	0.13 (active)	0.0834 (active)
